Laboratory results published in the supplement of paper PMC3545927.
Some of the results follow. The hit rate among all sequences tested is not known here.

Target: furin, P09958
Assay: furin cleavage Z-score vs untreated control; higher = more cleavage, active = 3.5 or more, inactive = 1 or less, 8 variable residues between constant flanks
Method in brief: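 Purified furin digested bead-held 8-mer peptide–cDNA fusions at 1:10 enzyme:substrate in 0.01 ml of 50 mM HEPES pH 7.5 with CaCl2 and NaCl for 7.5, 15 or 30 min. The cleavage Z-score compares sequencing counts of released DNA with furin-free reactions on a log scale, with lowess adjustment and median absolute deviation scaling.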

Chain of furin, P09958 (P09958 whole entry): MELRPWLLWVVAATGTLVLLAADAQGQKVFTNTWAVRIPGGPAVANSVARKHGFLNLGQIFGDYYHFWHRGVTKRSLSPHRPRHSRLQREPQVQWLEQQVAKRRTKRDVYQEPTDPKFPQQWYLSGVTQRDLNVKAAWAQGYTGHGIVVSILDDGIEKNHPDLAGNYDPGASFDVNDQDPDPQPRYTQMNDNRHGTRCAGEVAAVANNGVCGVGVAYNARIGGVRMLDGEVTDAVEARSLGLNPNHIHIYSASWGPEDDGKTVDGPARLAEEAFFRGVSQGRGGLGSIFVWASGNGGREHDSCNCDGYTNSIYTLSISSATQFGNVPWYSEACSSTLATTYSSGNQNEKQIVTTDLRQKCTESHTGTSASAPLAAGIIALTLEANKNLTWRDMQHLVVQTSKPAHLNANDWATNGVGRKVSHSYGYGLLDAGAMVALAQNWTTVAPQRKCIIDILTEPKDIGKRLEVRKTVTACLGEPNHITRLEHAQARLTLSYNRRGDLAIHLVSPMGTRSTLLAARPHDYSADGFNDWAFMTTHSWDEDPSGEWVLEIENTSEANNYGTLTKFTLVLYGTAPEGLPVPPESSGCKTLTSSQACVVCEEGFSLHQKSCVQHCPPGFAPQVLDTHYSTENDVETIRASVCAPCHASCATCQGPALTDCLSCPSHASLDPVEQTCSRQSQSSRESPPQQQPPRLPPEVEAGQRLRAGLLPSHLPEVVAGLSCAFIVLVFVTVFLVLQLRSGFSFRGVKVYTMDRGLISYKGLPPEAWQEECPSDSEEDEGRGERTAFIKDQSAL

Row | Sequence | furin cleavage Z-score (7.5 min) | furin cleavage Z-score (15 min) | furin cleavage Z-score (30 min)
1 | CAYVTGMTTDAGNASASA [HC1211] | -0.923 (inactive) | -0.868 (inactive) | -1.18 (inactive)
2 | CAQDAVSRTQAGNASASA [HC900] | -0.887 (inactive) | -1.13 (inactive) | -1.41 (inactive)
3 | CADLEVVTSTAGNASASA [HC2271] | -1.06 (inactive) | 0.142 (inactive) | -0.409 (inactive)
4 | CAGYIPLVGAAGNASASA [HC228] | -0.438 (inactive) | -0.464 (inactive) | -0.124 (inactive)
5 | CALRRRMRRRAGNASASA [FS-1368] | 3.44 | 4.48 (active) | 4.37 (active)
6 | CALEHRRMRRAGNASASA [FS-349] | 11 (active) | 10.5 (active) | 9.29 (active)
7 | CASTPCSAGLAGNASASA [HC2556] | -0.924 (inactive) | -0.11 (inactive) | -0.471 (inactive)
8 | CAWEECSQHLAGNASASA [HC1668] | 2.53 | 0.743 (inactive) | 0.0767 (inactive)
9 | CAGTPCSAHLAGNASASA [HC2476] | -0.662 (inactive) | -0.917 (inactive) | -0.0259 (inactive)
10 | CAATPCSGSWAGNASASA [HC1823] | -0.934 (inactive) | -0.493 (inactive) | -0.88 (inactive)
11 | CAEHVTSTWVAGNASASA [HC2175] | -1.96 (inactive) | 1.55 | 0.829 (inactive)
12 | CARDRRMMSQAGNASASA [FS-2653] | 0.37 (inactive) | 0.534 (inactive) | 0.367 (inactive)
13 | CARIRRRASQAGNASASA [FS-2032] | 3.16 | 3.54 (active) | 4.94 (active)
14 | CARLKRIISHAGNASASA [FS-2706] | 0.518 (inactive) | -1.37 (inactive) | -0.856 (inactive)
15 | CARLRRDTQQAGNASASA [FS-2494] | 8.34 (active) | 9.45 (active) | 7.24 (active)
16 | CARLRRQKLSAGNASASA [FS-2576] | 0.0621 (inactive) | 0.201 (inactive) | -0.745 (inactive)
17 | CARLRRVSHQAGNASASA [FS-1861] | -2.01 (inactive) | 0.557 (inactive) | 1.98
18 | CARLRRRTSHAGNASASA [FS-2716] | 1.21 | 1.27 | 4.1 (active)
19 | CARLRRAADHAGNASASA [FS-2712] | 8.97 (active) | 8.17 (active) | 7.64 (active)
20 | CARLRRVVGQAGNASASA [FS-1747] | 0.978 (inactive) | -0.277 (inactive) | 1.66
21 | CARLRREPGGAGNASASA [FS-2713] | -0.934 (inactive) | -0.299 (inactive) | -0.815 (inactive)
